# According to PubChem BioAssay (NCATS):
# Values joined by “and” are separate entries in the source; they are usually repeats but may differ in a detail not shown here. Identical values can stand only once. Results filed as inconclusive are left out. Entries that show only a call come without a potency. The source holds several records for some structures; these can differ, active in one and inactive in another. Active and inactive are the calls of the source. Calls come from the whole dose curve; as a rule, active = well fitted curve in the direction sought with a large enough effect; inconclusive = small, poorly fitted or top-dose-only effect, or another doubt; inactive = no such curve, though single readings can be large; an effect the other way counts as inactive or inconclusive.
# What was measured:
# [1] = target: Glutathione peroxidase 1 (Homo sapiens) (UniProt P07203); assay: Primary qHTS Assay for Inhibitors of Recombinant Selenoprotein Glutathione Peroxidase 1 (GPX1) (AID 1845191); note: nearly all actives have a fitted effect of over 65% in size; note: potency is the fitted concentration of half-maximal effect
# Method in brief: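 10 nM GPX1 + cpd, 30 min RT; start w/ 1 mM GSH, 0.5 mM cumene hydroperoxide, 0.5 mM NADPH, 100 nM GR, 0.01% BSA; buffer 50 mM Tris-HCl pH 7.5, 2 mM EDTA, 150 mM NaCl; Fl 340/450, 0 & 15 min.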
# [2] = target: Phospholipid hydroperoxide glutathione peroxidase GPX4 (Homo sapiens) (UniProt P36969); assay: Primary qHTS Assay for Inhibitors of Recombinant Selenoprotein Glutathione Peroxidase 4 (GPX4) (AID 1845192); note: nearly all actives have a fitted effect of over 65% in size; note: potency is the fitted concentration of half-maximal effect; for activity change, negative = inhibition: series mostly up to about 50 µM
# Method in brief: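 NADPH consumption, followed by fluorescence at 340/450 nm between 0 and 15 min, reports GPX4 activity via coupled glutathione reductase (100 nM). Enzyme 200 nM was pre-exposed to compound 30 min; 0.5 mM cumene hydroperoxide and 1 mM GSH served as substrates.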
# [3] = target: Luciferin 4-monooxygenase (Photinus pyralis) (UniProt P08659); assay: Primary firefly luciferase (FLuc) qHTS assay for identification of artifact compounds. (AID 1845220); note: nearly all actives have a fitted effect of over 60% in size; for activity change, negative = inhibition: series mostly up to about 54 µM
# Method in brief: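 Cell-free, 1536-well qHTS. Buffer pH 7.6 with 0.01% Tween-20 and 0.05% BSA; 10 uM D-luciferin, 10 uM ATP; 10 nM P. pyralis luciferase; luminescence after 5 min.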
# [4] = Primary fluorescence-based thiol-reactive (MSTI) qHTS assay for identification of artifact compounds. (AID 1845221);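 note: series mostly up to about 54 µM; thiol-reactive compounds lower the probe fluorescence signal; nearly all actives have a fitted effect of over 65% in size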
# Method in brief: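 Probe: MSTI 4 uM, PBS pH 7.4, 2% DMSO. Incubation 1 h, RT, light-protected. Readout fluorescence 525/598 nm.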
# [5] = tested on: Nanoluciferase (engineered Oplophorus gracilirostris luciferase); assay: Primary Nanoluciferase (NLuc) qHTS assay for identification of artifact compounds. (AID 1845222); note: series mostly up to about 54 µM
# Method in brief: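 Compounds are pinned into diluted (1:55) conditioned medium of NLuc-expressing S16 cells and held 15 min at room temperature protected from light. Nano-Glo substrate follows, and luminescence is read 5 min later.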
# [6] = Primary redox qHTS assay for identification of artifact compounds. (AID 1845223)
# Method in brief: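 Amplex Red (25 uM) and HRP (250 mU/mL) in HBSS, with compounds for 15 min, then 250 uM DTT for 30 min, room temperature, dark. Fluorescence 525/598 nm read; normalized to DMSO and 10 uM DA3003; Hill fit.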
# Chain of Phospholipid hydroperoxide glutathione peroxidase GPX4 (Homo sapiens) (P36969 whole entry, looked up): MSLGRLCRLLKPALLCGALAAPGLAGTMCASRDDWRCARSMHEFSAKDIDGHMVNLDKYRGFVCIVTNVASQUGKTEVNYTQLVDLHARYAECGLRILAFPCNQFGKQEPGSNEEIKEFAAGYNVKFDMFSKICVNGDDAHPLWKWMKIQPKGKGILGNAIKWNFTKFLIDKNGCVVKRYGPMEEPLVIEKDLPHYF
# Chain of Glutathione peroxidase 1 (Homo sapiens) (P07203 whole entry, looked up): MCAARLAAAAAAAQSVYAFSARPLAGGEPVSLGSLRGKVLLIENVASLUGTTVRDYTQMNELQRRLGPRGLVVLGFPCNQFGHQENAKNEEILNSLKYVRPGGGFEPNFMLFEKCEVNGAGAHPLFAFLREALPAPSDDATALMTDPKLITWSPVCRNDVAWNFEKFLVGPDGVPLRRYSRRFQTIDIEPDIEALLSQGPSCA
Structure (SMILES),Potency [1],Potency [2],Potency [3],Potency [4],Potency [5],Potency [6],"activity change, negative = inhibition [3]","activity change, negative = thiol reactive [4]","activity, negative = inhibition [5]",redox activity (% of DA3003) [6]
CNc1nc(NCc2ccc(NS(C)(=O)=O)cc2Cl)cc(-c2ccccn2)n1,inactive,inactive,inactive,inactive,inactive,inactive,–,–,–,–
COc1cc(F)c(C(C)C)cc1-c1ccc(C(F)(F)F)cc1CN1C(=O)OC(c2cc(C(F)(F)F)cc(C(F)(F)F)c2)C1C (configuration not stated),inactive,inactive,inactive,inactive,inactive,inactive,–,–,–,–
Cc1cc(C(=O)Nc2cc(Oc3ccc4nc(NC(=O)C5CC5)cn4n3)ccc2C)n(C)n1,inactive,25.5 µM (active),inactive,inactive,inactive,inactive,–,–,–,–
C=C[C@@]12COC(=O)C(=C)[C@@H]1[C@@H](O)[C@H](C(=C)C(=O)OC)[C@@H](O)C2,inactive,inactive,inactive,inactive,inactive,inactive,–,–,–,–
CC(=O)O[C@@H]1[C@@H](O)[C@H](O[C@@H]2[C@@H](O)[C@@H](O)[C@H](O[C@H]3[C@H](O[C@H]4[C@H](O[C@H]5CC[C@@]6(C)C(CC[C@]7(C)C6CC=C6[C@@H]8CC(C)(C)CC[C@]8(C(=O)O)CC[C@]67C)[C@]5(C)CO)O[C@H](CO)[C@@H](O)[C@@H]4O)OC[C@@H](O)[C@@H]3O)O[C@H]2C)OC[C@H]1O (some centres not stated),inactive,inactive,–,–,–,–,-4.72% [at 11.6 µM] (inactive),377% [at 11.5 µM] (inactive),1.48% [at 11.6 µM] (inactive),0.129% [at 11.5 µM] (inactive)
CCCc1cc(C)n(C)c(=O)c1CN(C)C(=O)c1cc(-c2ccc(N3CCN(C(C)C)CC3)nc2)cc2c1cnn2C(C)C,inactive,inactive,inactive,inactive,inactive,inactive,–,–,–,–
Cc1ccccc1C(C(=O)NC1CCCCC1)N(C(=O)Cn1cnc2ccccc21)c1cccc(F)c1 (configuration not stated),inactive,inactive,inactive,inactive,inactive,inactive,–,–,–,–
C=C(C(=O)OC)[C@@H]1CC=C2C=CC(=O)[C@H](C)[C@@]2(C)C1,inactive,inactive,inactive,inactive,inactive,inactive,–,–,–,–
C[C@@]12C(=O)N(c3ccc(C(=O)Nc4cccc5cccnc45)cc3)C(=O)[C@@H]1[C@@H]1C=C[C@H]2C1,inactive,inactive,inactive,inactive,inactive,inactive,–,–,–,–
Cc1ccc(-c2ncc[nH]2)cc1NC(=O)c1ccc(OCc2ccccn2)cc1,inactive,inactive,inactive,inactive,inactive,inactive,–,–,–,–
C=C1C(=O)OC2/C=C(\COC(C)=O)CC/C=C(\C=O)CC(OC(=O)C(C)CC)C12 (configuration not stated),inactive,inactive,inactive,inactive,inactive,inactive,–,–,–,–
Cc1cc(-c2ncc(-c3cccnc3)cc2/C=C/c2ccccc2)cnc1-c1cccnc1,18 µM (active),inactive,inactive,inactive,inactive,inactive,–,–,–,–
O=C(Nc1ccccc1)N1CCN(c2nc(-c3ccccc3)ns2)CC1,inactive,inactive,inactive,inactive,inactive,inactive,–,–,–,–
Nc1nc2c(ncn2C2OC3COP(=O)(O)OC3C2O)c(=O)[nH]1 (configuration not stated),inactive,inactive,inactive,inactive,inactive,inactive,–,–,–,–
CCOc1cc(C(C)(C)C)ccc1C1=NC(C)(c2ccc(Cl)cc2)C(C)(c2ccc(Cl)cc2)N1C(=O)N1CCN(CCCS(C)(=O)=O)CC1 (configuration not stated),inactive,inactive,inactive,inactive,inactive,inactive,–,–,–,–
CCN1C(C)(C)CC(Oc2ccc(C(=O)Nc3ccc(NC(=O)Nc4cc(C(C)(C)C)on4)cc3)nc2)CC1(C)C,inactive,inactive,inactive,inactive,inactive,inactive,–,–,–,–
CNC(C)C(=O)NC(C(=O)N1CCCC1C(=O)Nc1snnc1-c1ccccc1)C1CCCCC1 (configuration not stated),inactive,inactive,inactive,inactive,inactive,inactive,–,–,–,–
C=C(C)C1CCC2(C(=O)O)CCC3(C)C(CCC4C5(C)C(C=O)C(O)C(C)(C)C5CCC43C)C12 (configuration not stated),inactive,inactive,inactive,inactive,inactive,inactive,–,–,–,–
O=C(CNC(=O)c1cccc(C(F)(F)F)c1)N[C@@H]1CCN(Cc2ccc(Cl)cc2)C1,inactive,inactive,inactive,inactive,inactive,inactive,–,–,–,–
CC(=O)C1(C)CCC2C3C=C(C)C4=CC(=O)CCC4(C)C3CCC21C (configuration not stated),inactive,inactive,inactive,inactive,inactive,inactive,–,–,–,–
C=CC(=O)N1CCC(Oc2cc3c(Nc4ccc(Cl)c(Cl)c4F)ncnc3cc2OC)CC1,inactive,inactive,inactive,inactive,inactive,inactive,–,–,–,–
CN1c2c(nc(N)[nH]c2=O)NC[C@@H]1CNc1ccc(C(=O)N[C@@H](CCC(=O)O)C(=O)O)cc1,inactive,inactive and 1.24 µM (active),inactive,inactive,inactive,inactive,–,–,–,–
